Reference: PubChem BioAssay (EPA / NIEHS)
Some structures have more than one record in an assay (separate samples or runs), and their calls can disagree. Calls of active or inactive are those of the source. How the source made its calls: active means hit-call score of the fitted dose curve at least 0.9, where 1 is the maximum; inactive means score below 0.9.

Columns and labels:
[1] = read-out: Intercellular Adhesion Molecule 1 (ICAM1), ICAM1 (gene 3383); assay: BSK_BF4T_ICAM1: BioMAP Diversity Plus: BF4T Assay for Intercellular Adhesion Molecule 1 (ICAM1) Biomarker Activity (AID 2284260); settings: primary human bronchial epithelial cells with fibroblasts
In short: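 ICAM-1 levels measured by ELISA after 24 h chemical treatment of bronchial epithelial cell/dermal fibroblast co-cultures, read against DMSO baseline. Overt cytotoxicity checked in parallel cultures by sulforhodamine B staining.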

[2] = read-out: Interleukin-8 (IL8), CXCL8 (gene 3576); assay: BSK_MyoF_IL8: BioMAP Diversity Plus: MyoF Assay for Interleukin-8 (IL8) Biomarker Activity (AID 2284261); settings: primary human lung fibroblasts
In short: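 Lung fibroblasts (human primary) → chemical exposure → 24 h → IL-8 measured by ELISA. Signal increase scored versus DMSO control.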

CD90, THY1 (gene 7070) = assay: BSK_BF4T_CD90: BioMAP Diversity Plus: BF4T Assay for CD90 Biomarker Activity (AID 2284262); settings: primary human bronchial epithelial cells with fibroblasts
In short: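 CD90 levels by ELISA after 24 h treatment of human bronchial epithelial cell/dermal fibroblast cultures, analysed versus DMSO. Overt cytotoxicity checked in parallel cultures by sulforhodamine B staining.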

[3] = read-out: Interleukin-8 (IL8), CXCL8 (gene 3576); assay: BSK_BF4T_IL8: BioMAP Diversity Plus: BF4T Assay for Interleukin-8 (IL8) Biomarker Activity (AID 2284263); settings: primary human bronchial epithelial cells with fibroblasts
In short: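 Human bronchial epithelial cells with dermal fibroblasts co-culture; IL-8 measured by ELISA 24 hours after dosing, fitted vs DMSO. Cytotoxicity tracked in parallel cultures by SRB total-protein staining.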

[4] = read-out: Interleukin-1 alpha (IL1a), IL1A (gene 3552); assay: BSK_BF4T_IL1a: BioMAP Diversity Plus: BF4T Assay for Interleukin-1 alpha (IL1a) Biomarker Activity (AID 2284264); settings: primary human bronchial epithelial cells with fibroblasts
In short: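 ELISA read-out of IL-1α from bronchial epithelial cell/dermal fibroblast co-cultures 24 h after compound addition. Increases scored against DMSO negative control. Cytotoxicity monitored by sulforhodamine B staining of parallel cultures.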

Decorin, DCN (gene 1634) = assay: BSK_MyoF_Decorin: BioMAP Diversity Plus: MyoF Assay for Decorin Biomarker Activity (AID 2284265); settings: primary human lung fibroblasts
In short: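 ELISA readout of decorin, 24 h post-dosing; primary human lung fibroblast (MyoF) culture; gain-of-signal fit vs DMSO baseline.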

KRT18 (gene 3875) = assay: BSK_BF4T_Keratin818: BioMAP Diversity Plus: BF4T Assay for Keratin 818 Biomarker Activity (AID 2284266); settings: primary human bronchial epithelial cells with fibroblasts
In short: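 Keratin 8/18 levels quantified by ELISA after 24 h chemical treatment of bronchial epithelial cell/dermal fibroblast co-cultures, fitted in positive direction relative to DMSO. Parallel SRB staining tracks overt cytotoxicity.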

[5] = BSK_MyoF_SRB: Viability Assessment in the BioMAP Diversity Plus: MyoF Assay (AID 2284267); settings: primary human lung fibroblasts;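 further: total protein by SRB absorbance in parallel cultures as cytotoxicity measure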
In short: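 Lung fibroblast cultures, 24 h post-dose; fix 10% TCA, stain 0.1% SRB, read 560 nm. Signal = total protein as cytotoxicity measure; fitted relative to DMSO negative control.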

[6] = read-out: Matrix Metallopeptidase 1 (MMP1), MMP1 (gene 4312); assay: BSK_BF4T_MMP1: BioMAP Diversity Plus: BF4T Assay for Matrix Metallopeptidase 1 (MMP1) Biomarker Activity (AID 2284270); settings: primary human bronchial epithelial cells with fibroblasts
In short: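 MMP-1 quantified by ELISA in primary human bronchial epithelial/dermal fibroblast co-cultures, 24 hours post-dosing, with DMSO as baseline; parallel sulforhodamine B staining (560 nm) tracks overt cytotoxicity.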

[7] = read-out: Matrix Metallopeptidase 3 (MMP3), MMP3 (gene 4314); assay: BSK_BF4T_MMP3: BioMAP Diversity Plus: BF4T Assay for Matrix Metallopeptidase 3 (MMP3) Biomarker Activity (AID 2284271); settings: primary human bronchial epithelial cells with fibroblasts
In short: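 MMP-3 level read by ELISA after 24 h chemical exposure of bronchial epithelial cell/dermal fibroblast co-cultures, fitted upward relative to DMSO. Parallel cultures stained with 0.1% SRB after TCA fixation gauge overt cytotoxicity.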

[8] = read-out: Tissue plasminogen activator (tPA), PLAT (gene 5327); assay: BSK_BF4T_tPA: BioMAP Diversity Plus: BF4T Assay for Tissue plasminogen activator (tPA) Biomarker Activity (AID 2284272); settings: primary human bronchial epithelial cells with fibroblasts
In short: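 tPA level quantified by ELISA at 24 h post-treatment in bronchial epithelial/dermal fibroblast co-cultures, gain of signal scored against DMSO baseline. Parallel cultures stained with 0.1% SRB (560 nm) to flag overt cytotoxicity.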

[9] = read-out: Plasminogen Activator Inhibitor-1 (PAI1), SERPINE1 (gene 5054); assay: BSK_BF4T_PAI1: BioMAP Diversity Plus: BF4T Assay for Plasminogen Activator Inhibitor-1 (PAI1) Biomarker Activity (AID 2284273); settings: primary human bronchial epithelial cells with fibroblasts
In short: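 PAI-1 levels quantified by ELISA 24 h post-dosing in bronchial epithelial cell plus dermal fibroblast cultures. Signal gain referenced to DMSO baseline. Sulforhodamine B total-protein staining of parallel wells checked cytotoxicity.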

[10] = BSK_BF4T_SRB: Viability Assessment in the BioMAP Diversity Plus: BF4T Assay (AID 2284274); settings: primary human bronchial epithelial cells with fibroblasts
In short: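 Cytotoxicity measured as total protein: cells fixed with 10% TCA, stained with 0.1% SRB, read at 560 nm. Bronchial epithelial/dermal fibroblast co-culture, 24 h after dosing, with positive-direction fitting relative to DMSO.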

[11] = read-out: urokinase Plasminogen Activator (uPA), PLAU (gene 5328); assay: BSK_BF4T_uPA: BioMAP Diversity Plus: BF4T Assay for urokinase Plasminogen Activator (uPA) Biomarker Activity (AID 2284275); settings: primary human bronchial epithelial cells with fibroblasts
In short: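 uPA levels measured by ELISA at 24 hours in BF4T cultures (bronchial epithelial cells plus dermal fibroblasts) and compared with DMSO; cytotoxicity tracked in parallel cultures by sulforhodamine B staining.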

[12] = read-out: Matrix Metallopeptidase 9 (MMP9), MMP9 (gene 4318); assay: BSK_BF4T_MMP9: BioMAP Diversity Plus: BF4T Assay for Matrix Metallopeptidase 9 (MMP9) Biomarker Activity (AID 2284276); settings: primary human bronchial epithelial cells with fibroblasts
In short: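 MMP-9 levels were measured by ELISA after 24 h exposure of bronchial epithelial cell/dermal fibroblast co-cultures, with DMSO as baseline. Parallel cultures were stained with 0.1% SRB after TCA fixation, read at 560 nm, to flag overt cytotoxicity.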

[13] = read-out: Interleukin-8 (IL8), CXCL8 (gene 3576); assay: BSK_IMphg_IL8: BioMAP Diversity Plus: IMphg Assay for Interleukin-8 (IL8) Biomarker Activity (AID 2284277); settings: primary human endothelial cells with macrophages
In short: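 IL-8 levels were measured by ELISA 24 h after dosing in primary human venular endothelial cell–macrophage cultures, referenced to DMSO; parallel SRB staining monitored overt cytotoxicity.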

[14] = read-out: Intercellular Adhesion Molecule 1 (ICAM1), ICAM1 (gene 3383); assay: BSK_BE3C_ICAM1: BioMAP Diversity Plus: BE3C Assay for Intercellular Adhesion Molecule 1 (ICAM1) Biomarker Activity (AID 2284278); settings: primary human bronchial epithelial cells;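 further: cell-surface ICAM-1 protein level quantified by ELISA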
In short: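 ELISA read-out of ICAM-1 on human lung bronchial epithelial primary cells, 24 h post-dosing; positive-direction curve fit, DMSO = baseline. SRB total-protein staining of parallel cultures flagged overt cytotoxicity.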

[15] = read-out: Interferon-inducible T-cell alpha chemoattractant (ITAC), CXCL11 (gene 6373); assay: BSK_BE3C_ITAC: BioMAP Diversity Plus: BE3C Assay for Interferon-inducible T-cell alpha chemoattractant (ITAC) Biomarker Activity (AID 2284279); settings: primary human bronchial epithelial cells
In short: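 The assay measures I-TAC levels by ELISA in human primary bronchial epithelial cell cultures 24 hours after chemical treatment. Values reflect signal increase over the DMSO baseline.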

[16] = read-out: Matrix Metallopeptidase 1 (MMP1), MMP1 (gene 4312); assay: BSK_MyoF_MMP1: BioMAP Diversity Plus: MyoF Assay for Matrix Metallopeptidase 1 (MMP1) Biomarker Activity (AID 2284268); settings: primary human lung fibroblasts
In short: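 Cells: human lung fibroblasts. Exposure: 24 h chemical dosing. Detection: ELISA for MMP1. Analysis: upward fitting against DMSO negative control.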

Measured: AC50

N=C(N)C(F)(F)C(F)(F)C(F)(F)C(F)(F)C(F)(F)C(F)(F)C(F)(F)F
active: [7] 33.6 µM | [13] 30 µM
inactive: [1] | [2] | CD90, THY1 (gene 7070) | [3] | [4] | Decorin, DCN (gene 1634) | KRT18 (gene 3875) | [5] | [6] | [7] | [8] | [9] | [10] | [11] | [12] | [13] | [14] | [15]

O=C(O)C(F)(F)C(F)(F)C(F)(F)C(F)(F)C(F)(F)C(F)(F)C(F)(F)C(F)(F)C(F)(F)C(F)(F)C(F)(F)C(F)(F)F
not listed: [16]
inactive: all other assays above

O=S(=O)(O)C(F)(F)C(F)(F)C(F)(F)C(F)(F)C(F)(F)C(F)(F)C(F)(F)F
active: [7] 15.6 µM
inactive: [1] | [2] | [4] | Decorin, DCN (gene 1634) | KRT18 (gene 3875) | [5] | [16] | [6] | [7] | [8] | [9] | [10] | [11] | [12] | [13] | [14] | [15]

OCC(F)(F)C(F)(F)C(F)(F)C(F)(F)C(F)(F)C(F)(F)F
active: [5] 49.5 µM | [16] 47.9 µM
inactive: [1] | [2] | [3] | [4] | Decorin, DCN (gene 1634) | KRT18 (gene 3875) | [5] | [16] | [7] | [8] | [9] | [10] | [11] | [12] | [13] | [14] | [15]

O=C(O)C(F)(OC(F)(F)C(F)(OC(F)(F)C(F)(F)C(F)(F)F)C(F)(F)F)C(F)(F)F (configuration not stated)
not listed: CD90, THY1 (gene 7070) | [6]
inactive: all other assays above
